# Data taken from PubChem BioAssay.
# The source made the active and inactive calls.
# Tests used:
# [1] = binders of probe aFSTL3 on microarray, primary screen, stem cell growth factor project, biochemical, small-molecule microarray, fluorescence 635/667 (AID 1064); details: higher = more signal;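 note: measures binding of the biotinylated anti-FSTL3 antibody to printed compounds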
# [2] = binders from COS7 lysate, DM2A8 probe, primary screen, torsin A project, cell lysate, small-molecule microarray, fluorescence 635/667 (AID 1065); details: higher = more signal, COS7 lysate expressing mutant human TOR1A
# [3] = binders of probe aFGF2 on microarray, primary screen, stem cell growth factor project, biochemical, small-molecule microarray, fluorescence 635/667 (AID 1067); details: higher = more signal;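 note: measures binding of biotinylated aFGF2 protein to printed compounds on slides; z-score merges feature fluorescence and signal-to-noise across triplicate slides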
# [4] = binders of probe aFGF10 on microarray, primary screen, stem cell growth factor project, biochemical, small-molecule microarray, fluorescence 635/667 (AID 1071); details: higher = more signal;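 note: score merges 667 nm spot intensity and signal to noise from triplicate slides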
# [5] = molecular target: Neurogenic locus notch homolog protein 2 (Homo sapiens) (UniProt Q04721); test: Notch2 binders on small-molecule microarrays, primary screen, biochemical, small-molecule microarray, 635 nm fluorescence, stem cell growth factors (AID 1073); details: Notch2 binding, higher = more signal
# Chain of Neurogenic locus notch homolog protein 2 (Homo sapiens) (Q04721 whole entry, looked up, canonical isoform): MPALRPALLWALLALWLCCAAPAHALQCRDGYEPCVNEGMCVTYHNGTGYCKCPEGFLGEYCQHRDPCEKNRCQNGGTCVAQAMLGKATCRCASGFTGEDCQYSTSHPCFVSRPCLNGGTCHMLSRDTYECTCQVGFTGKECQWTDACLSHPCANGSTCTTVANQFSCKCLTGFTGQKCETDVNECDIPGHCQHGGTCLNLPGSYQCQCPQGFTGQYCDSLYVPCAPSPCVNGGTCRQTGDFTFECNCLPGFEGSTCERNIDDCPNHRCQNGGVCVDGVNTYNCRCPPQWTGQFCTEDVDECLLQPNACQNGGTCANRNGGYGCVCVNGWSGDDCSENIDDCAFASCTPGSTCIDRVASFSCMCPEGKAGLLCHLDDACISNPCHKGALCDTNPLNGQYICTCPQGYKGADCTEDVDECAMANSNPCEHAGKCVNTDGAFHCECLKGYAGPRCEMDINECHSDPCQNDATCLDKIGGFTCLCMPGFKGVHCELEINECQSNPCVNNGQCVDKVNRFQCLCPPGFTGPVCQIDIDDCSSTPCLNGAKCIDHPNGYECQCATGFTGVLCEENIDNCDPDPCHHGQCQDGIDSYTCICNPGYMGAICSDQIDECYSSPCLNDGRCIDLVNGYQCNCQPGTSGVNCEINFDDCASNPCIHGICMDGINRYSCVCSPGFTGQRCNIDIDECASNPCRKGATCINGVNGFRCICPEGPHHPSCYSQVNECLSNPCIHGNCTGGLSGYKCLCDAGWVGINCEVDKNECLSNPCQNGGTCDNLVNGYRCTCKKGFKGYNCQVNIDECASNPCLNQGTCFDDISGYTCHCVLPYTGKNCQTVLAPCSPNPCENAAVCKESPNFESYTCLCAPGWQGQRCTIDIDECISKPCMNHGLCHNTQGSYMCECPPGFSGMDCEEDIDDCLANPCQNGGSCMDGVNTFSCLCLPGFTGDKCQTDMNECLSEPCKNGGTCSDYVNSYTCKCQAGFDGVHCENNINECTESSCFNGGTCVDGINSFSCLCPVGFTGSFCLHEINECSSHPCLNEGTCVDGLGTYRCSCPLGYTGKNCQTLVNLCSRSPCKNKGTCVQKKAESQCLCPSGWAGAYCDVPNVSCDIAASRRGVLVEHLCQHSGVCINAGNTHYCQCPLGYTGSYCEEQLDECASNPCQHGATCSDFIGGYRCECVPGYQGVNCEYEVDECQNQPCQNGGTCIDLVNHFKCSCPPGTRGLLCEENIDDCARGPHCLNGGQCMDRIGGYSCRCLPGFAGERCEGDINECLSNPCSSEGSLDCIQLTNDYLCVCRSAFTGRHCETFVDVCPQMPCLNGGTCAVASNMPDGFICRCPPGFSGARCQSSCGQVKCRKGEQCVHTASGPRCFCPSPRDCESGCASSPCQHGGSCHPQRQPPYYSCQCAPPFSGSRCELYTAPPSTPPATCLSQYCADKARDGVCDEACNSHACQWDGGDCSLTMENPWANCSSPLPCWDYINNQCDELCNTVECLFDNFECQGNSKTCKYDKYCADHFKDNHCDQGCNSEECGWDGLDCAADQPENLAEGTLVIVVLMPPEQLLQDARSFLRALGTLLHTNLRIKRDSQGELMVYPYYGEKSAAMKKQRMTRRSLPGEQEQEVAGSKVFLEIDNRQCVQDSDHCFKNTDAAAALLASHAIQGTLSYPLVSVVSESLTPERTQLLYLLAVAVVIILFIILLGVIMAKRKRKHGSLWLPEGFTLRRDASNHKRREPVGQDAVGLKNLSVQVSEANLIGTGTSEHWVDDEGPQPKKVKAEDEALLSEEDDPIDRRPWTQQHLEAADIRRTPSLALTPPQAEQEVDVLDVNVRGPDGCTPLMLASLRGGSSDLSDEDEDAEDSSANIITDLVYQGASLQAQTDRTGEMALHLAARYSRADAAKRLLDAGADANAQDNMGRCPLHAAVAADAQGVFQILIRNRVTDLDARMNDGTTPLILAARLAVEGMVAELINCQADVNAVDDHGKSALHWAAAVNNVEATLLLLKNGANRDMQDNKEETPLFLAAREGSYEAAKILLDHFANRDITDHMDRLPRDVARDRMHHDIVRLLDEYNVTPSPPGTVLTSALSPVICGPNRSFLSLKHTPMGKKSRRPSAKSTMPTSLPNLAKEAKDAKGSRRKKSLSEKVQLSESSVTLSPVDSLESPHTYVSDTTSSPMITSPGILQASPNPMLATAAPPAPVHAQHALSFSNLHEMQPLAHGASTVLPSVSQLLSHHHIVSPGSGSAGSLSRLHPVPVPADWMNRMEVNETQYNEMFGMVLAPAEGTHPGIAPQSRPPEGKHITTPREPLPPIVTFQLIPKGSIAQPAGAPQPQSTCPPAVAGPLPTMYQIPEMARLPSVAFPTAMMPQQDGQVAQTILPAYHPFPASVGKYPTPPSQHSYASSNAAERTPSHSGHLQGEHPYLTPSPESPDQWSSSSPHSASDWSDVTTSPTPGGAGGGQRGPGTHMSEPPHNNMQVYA
# [6] = molecular target: Pro-neuregulin-1, membrane-bound isoform (Homo sapiens) (UniProt Q02297); test: NRG1 binders on small-molecule microarrays, primary screen, psychiatric disease protein project, biochemical, small-molecule microarray, fluorescence 635/667 (AID 1075); details: NRG1 binding, 635 nm fluorescence, higher = more signal;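 note: score combines 667 nm spot fluorescence with signal to noise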
# Chain of Pro-neuregulin-1, membrane-bound isoform (Homo sapiens) (Q02297 whole entry, looked up, the tested form may be a part, canonical isoform): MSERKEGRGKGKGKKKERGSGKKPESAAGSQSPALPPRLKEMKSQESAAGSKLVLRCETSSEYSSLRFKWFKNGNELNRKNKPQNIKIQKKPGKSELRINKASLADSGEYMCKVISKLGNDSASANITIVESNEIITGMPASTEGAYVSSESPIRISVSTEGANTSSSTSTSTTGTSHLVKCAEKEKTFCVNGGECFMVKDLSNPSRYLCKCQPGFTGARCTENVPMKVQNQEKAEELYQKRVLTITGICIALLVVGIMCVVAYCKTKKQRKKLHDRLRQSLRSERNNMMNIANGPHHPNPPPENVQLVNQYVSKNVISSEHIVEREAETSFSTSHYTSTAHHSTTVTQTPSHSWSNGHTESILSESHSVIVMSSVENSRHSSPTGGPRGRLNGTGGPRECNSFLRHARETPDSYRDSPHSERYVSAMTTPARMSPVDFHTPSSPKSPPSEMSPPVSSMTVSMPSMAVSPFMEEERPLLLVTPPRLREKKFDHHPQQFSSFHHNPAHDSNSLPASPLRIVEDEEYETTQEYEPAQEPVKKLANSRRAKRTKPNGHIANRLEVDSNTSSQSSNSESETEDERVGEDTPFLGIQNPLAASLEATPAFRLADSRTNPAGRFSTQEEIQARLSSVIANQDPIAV
# [7] = test system: Neuregulin-1 EGF-like domain; test: binders of neuregulin-1 EGF-like domain, primary screen, biochemical, small-molecule microarray, 635 nm fluorescence (AID 1081); details: small-molecule microarray binding, higher = more signal;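 note: binding of the protein to compounds printed on small-molecule microarray slides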
# [8] = FRG1 promoter luciferase signal modulators, primary screen, FRG1 inhibition for FSHD, cell-based, C2C12 myotubes, firefly/Renilla luciferase, luminescence (AID 1084); details: higher = more signal, called active from +8 up or from −8 down
# [9] = binders of probe aFST on microarray, primary screen, stem cell growth factor project, biochemical, small-molecule microarray, fluorescence 635/667 (AID 1086); details: higher = more signal;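 note: score merges 667 nm fluorescence with signal-to-noise of each printed compound spot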
# [10] = binders of probe aHhip on microarray, primary screen, stem cell growth factor project, biochemical, small-molecule microarray, fluorescence 635/667 (AID 1087); details: higher = more signal;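 note: score merges spot fluorescence at 667nm with spot signal to noise ratio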
# [11] = test system: PRMT1 (protein arginine N-methyltransferase 1); test: PRMT1 binders on small-molecule microarrays, primary screen, biochemical, small-molecule microarray, 635 nm fluorescence (AID 1088); details: small-molecule microarray binding, higher = more signal;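 note: binding of Prmt1 protein to compounds spotted on small-molecule microarray slides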
# [12] = yeast growth modulation, basal conditions, primary screen, YJM789 clinical isolate, OD600, 24 h (AID 1089);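 note: growth of clinical yeast isolate S. cerevisiae YJM 789 seeded 1000 cells per well; test concentration not given here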; details: S. cerevisiae YJM789 growth, higher = more signal, called active from +8 up or from −8 down
# [13] = fission yeast growth modulation, primary screen, strain 972, OD600, 24 h, no modulator (AID 1090);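 note: basal condition with compound alone and no growth modifier present; test concentration not given here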; details: S. pombe 972 growth, higher = more signal, called active from +8 up or from −8 down
# [14] = S. cerevisiae growth modulation with rapamycin, primary screen, strain BY4716, OD600, 96 h (AID 1091); details: higher = more signal, called active from +8 up or from −8 down; note: test concentration not given here
# [15] = molecular target: Torsin-1A-interacting protein 2 (Homo sapiens) (UniProt Q8NFQ8); test: LULL1 binders on small-molecule microarray, primary screen, cell lysate, human LULL1 lysate, 635/667 nm fluorescence (AID 1092); details: hLULL1 lysate binding, 635 nm fluorescence, higher = more signal;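 note: probe is lysate of COS7 cells overexpressing human LULL1; score merges per-feature 667 nm fluorescence with signal-to-noise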
# Chain of Torsin-1A-interacting protein 2 (Homo sapiens) (Q8NFQ8 whole entry, looked up): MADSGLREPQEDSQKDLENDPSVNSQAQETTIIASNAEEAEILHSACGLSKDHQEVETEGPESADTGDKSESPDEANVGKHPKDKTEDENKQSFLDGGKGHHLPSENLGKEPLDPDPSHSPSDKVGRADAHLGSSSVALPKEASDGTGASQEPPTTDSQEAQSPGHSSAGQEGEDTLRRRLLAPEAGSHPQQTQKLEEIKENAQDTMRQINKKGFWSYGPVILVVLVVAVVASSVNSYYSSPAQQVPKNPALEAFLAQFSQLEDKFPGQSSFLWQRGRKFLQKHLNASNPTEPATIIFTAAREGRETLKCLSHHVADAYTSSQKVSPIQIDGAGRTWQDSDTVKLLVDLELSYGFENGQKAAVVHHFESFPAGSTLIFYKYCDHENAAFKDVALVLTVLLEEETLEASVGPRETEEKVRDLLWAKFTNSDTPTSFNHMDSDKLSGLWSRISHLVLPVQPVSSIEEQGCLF
# [16] = E. coli growth modulation, two-sided OD650, primary screen, E. coli filamentation project, strain DRC41, 24 h (AID 1093); details: OD650, 24 h, higher = more signal, called active from +8 up or from −8 down;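 note: MC1000 strain lacking acrAB efflux and sulA so SOS filamentation is blocked; test concentration not given here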
# [17] = small-molecule microarray binders of probe aLefty2, primary screen, biochemical, biotinylated probe, 635/667 nm fluorescence (AID 1094); details: higher = more signal;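 note: score merges spot fluorescence near 667 nm with spot signal-to-noise ratio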
# [18] = test system: Noggin (protein binding on small-molecule microarray); test: Noggin binders on small-molecule microarray, primary screen, biochemical, 635/667 nm fluorescence (AID 1095); details: 635 nm fluorescence, higher = more signal;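 note: score merges 667 nm feature fluorescence with signal to noise over triplicate slides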
# [19] = molecular target: Neurogenic locus notch homolog protein 3 (Homo sapiens) (UniProt Q9UM47); test: NOTCH3 binders on small-molecule microarray, primary screen, biochemical, 635/667 nm fluorescence (AID 1096); details: NOTCH3 binding, 635 nm fluorescence, higher = more signal
# [20] = small-molecule microarray binders of probe aEGFR, primary screen, biochemical, biotinylated probe, 635/667 nm fluorescence (AID 1097); details: higher = more signal;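 note: probe is a biotinylated anti-EGFR antibody binding compounds printed on slides; score combines fluorescence near 667 nm and signal to noise of each spot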
SMILES,composite z-score [1],composite z-score [2],composite z-score [3],composite z-score [4],composite z-score [5],composite z-score [6],composite z-score [7],z-score [8],composite z-score [9],composite z-score [10],composite z-score [11],z-score [12],z-score [13],z-score [14],composite z-score [15],z-score [16],composite z-score [17],composite z-score [18],composite z-score [19],composite z-score [20]
CCOC(=O)C1=CCC(c2cccc(Cl)c2)O1 (stereo not given),-0.267,0.491,-0.0036,0.0428,0.105,1.06,0.575,-0.242 (inactive),0.0826,-0.131,0.487,-2.79 (inactive),-0.615 (inactive),3.33 (inactive),0.744,0.558 (inactive),-0.0831,-0.0785,0.186,-0.0953
COC(=O)[C@@]1(Cc2ccc(F)cc2)[C@H]2c3cc(C(=O)N(C)C)n(Cc4ccc(C)c(F)c4F)c3C[C@H]2CN1C(=O)c1ccccc1,0.896,0.0685,0.0697,0.795,1.62,1.71,1.36,0.55 (inactive),0.758,0.177,-0.495,0.28 (inactive),1.18 (inactive),0.934 (inactive),3.18,0.583 (inactive),0.439,-0.724,0.876,0.856
COC(=O)[C@@]1(Cc2ccc(OC)cc2)[C@H]2c3cc(C(=O)N4CCCC4)n(Cc4ccc(C)o4)c3C[C@H]2CN1C(=O)c1ccccc1,0.833,-0.0673,0.218,1.15,1.62,1.83,0.266,8.22 (active),1.05,-0.116,0.622,-19.7 (active),-15.7 (active),-2.14 (inactive),3.24,-0.715 (inactive),0.292,0.355,1.07,0.0059
O=C1C[C@@](C(=O)NCc2ccccc2)(c2ccc([N+](=O)[O-])cc2)[C@@H](c2ccc(CO)cc2I)N1C1CCCCC1,1.95,0.379,0.347,0.352,1.08,0.819,1.29,-0.524 (inactive),1.3,0.368,1.55,1.2 (inactive),0.856 (inactive),3.33 (inactive),2.38,1.04 (inactive),0.569,0.924,1.12,0.695
COc1ccc(C(=O)Nc2ccc3c(c2)[C@]2(O[C@@H](CCO)[C@H]([Si](C)(C)c4ccc(OC)cc4)[C@H]2C)C(=O)N3Cc2ccccc2)cc1,0.0295,0.203,-0.155,-0.0615,0.0879,0.725,0.913,-3.63 (inactive),-0.0897,-0.0237,1.3,0.122 (inactive),-3.28 (inactive),3.8 (inactive),0.468,1.11 (inactive),-0.175,0.78,0.163,-0.107
COC(=O)[C@@]1(Cc2ccccc2N=[N+]=[N-])N=C(c2ccc(OCCCO)cc2)O[C@H]1c1ccccc1,0.135,0.748,0.0904,0.264,0.287,1.5,1.16,-2.33 (inactive),0.0635,-0.0994,1.14,-0.0982 (inactive),-3 (inactive),23 (active),1.21,0.0111 (inactive),-0.0654,0.314,0.94,-0.115
CC(C)(C)N1CC=CC23O[C@@H]4C=CCCOC(=O)C4[C@H]2C(=O)N(CCCO)[C@@H]3C1=O (stereo not given in full),0.248,-0.527,-0.181,-0.642,-1.5,-0.509,-0.174,0.489 (inactive),-0.383,-0.0994,-1.49,0.0588 (inactive),-0.37 (inactive),-0.199 (inactive),-1.09,1.04 (inactive),-0.195,-0.399,-1.7,-0.268
C=C(/C(=C/C[C@@H](OC(C)=O)c1ccccc1OCCO)c1cnc2ccccc2c1)C(C)C,-0.0572,1.23,-0.166,0.758,1.13,0.179,0.911,-0.698 (inactive),0.0287,-0.344,1.4,-0.37 (inactive),-1.11 (inactive),-0.449 (inactive),0.885,0.575 (inactive),-0.178,1.2,0.646,-0.0439
CC(C)N1C(=O)c2ccccc2[C@](C)(C(=O)O)[C@@H]1c1ccc(CO)cc1,0.513,-0.671,-0.0255,-0.0804,-0.663,0.752,-0.0487,0.726 (inactive),0.112,-0.0708,-0.0681,-0.0219 (inactive),-0.751 (inactive),-1.16 (inactive),1.32,-0.156 (inactive),-0.0395,-0.615,-0.356,-0.256
COC(=O)[C@H]1N=C(c2ccc(OCCCO)cc2)O[C@H]1c1ccccc1CN=[N+]=[N-],1.03,-0.872,0.0544,-0.202,-0.525,0.526,0.591,4.14 (inactive),0.906,0.334,0.943,-0.363 (inactive),-0.225 (inactive),0.444 (inactive),1.84,0.887 (inactive),0.992,-0.0277,0.27,-0.131
COCCOC(=O)N1C(=O)[C@@]2(c3cc(C#CCCO)ccc31)[C@H](C(=O)N1CCc3cc(OC)c(OC)cc3C1)[C@H]1C(=O)O[C@H](c3ccccc3)[C@H](c3ccccc3)N1[C@@H]2c1ccc(OCCO)cc1,-0.392,0.282,-0.0867,0.501,0.467,0.007,1.16,-0.561 (inactive),0.242,-0.216,1.55,-1.17 (inactive),-0.581 (inactive),2.59 (inactive),2.59,1.26 (inactive),-0.104,1.12,1.07,-0.0859
CN(C)C(=O)[C@@]1(CCS(=O)(=O)c2ccccc2)N=C(c2ccc(OCCCO)cc2)O[C@H]1c1ccccc1CN=[N+]=[N-],-0.323,0.124,0.226,0.972,1.33,1.63,1.27,-1.56 (inactive),0.889,-0.236,1.54,-1.54 (inactive),-0.346 (inactive),0.0194 (inactive),3.79,1.15 (inactive),0.0225,1.66,1.12,0.0316
C=C(/C(=C/C[C@@H](OC(=O)c1ccncc1)c1cccc(OCCO)c1)c1cc(C(=O)OC)ccc1OC)C(C)C,-0.295,0.679,-0.0549,0.579,0.868,0.826,0.981,-1.61 (inactive),0.351,-0.0994,1.33,-0.117 (inactive),-1.22 (inactive),-0.35 (inactive),1.54,1.03 (inactive),0.0233,0.548,0.93,-0.0476
[N-]=[N+]=NCc1ccccc1[C@H]1OC(c2ccc(OCCCO)cc2)=N[C@@]1(Cc1ccccc1)C(N)=O,0.712,0.163,0.0138,0.68,1.05,1.36,1.1,2.79 (inactive),1.24,0.0623,1.56,-0.116 (inactive),-1.07 (inactive),-0.443 (inactive),3.37,0.369 (inactive),0.408,0.429,1.13,0.29
COCCOC(=O)N1C(=O)[C@@]2(c3cc(C#CCNC(N)=O)ccc31)[C@H](C(N)=O)[C@H]1C(=O)O[C@H](c3ccccc3)[C@H](c3ccccc3)N1[C@@H]2c1ccc(OCCO)cc1,-0.147,0.0525,-0.0139,0.309,1.16,0.564,0.342,1.34 (inactive),0.459,-0.0427,1.55,0.517 (inactive),0.0121 (inactive),1.98 (inactive),1.53,-0.27 (inactive),-0.0054,1.23,1.07,-0.0085
CC(C)NC(=O)[C@@]1(Cc2ccccc2I)c2ccccc2C(=O)N(Cc2ccccc2C(F)(F)F)[C@H]1c1ccc(CO)cc1,0.695,0.44,-0.0316,-0.0029,0.234,1.71,1.21,-2.61 (inactive),0.0674,0.533,1.53,-0.442 (inactive),-1.48 (inactive),-0.918 (inactive),2.84,0.125 (inactive),0.158,0.461,0.662,-0.0304
CN(C)CCCNC(=O)[C@@]1(Cc2ccccc2I)c2ccccc2C(=O)N(Cc2ccccc2Cl)[C@H]1c1ccc(CO)cc1,1.17,-0.576,0.0516,0.617,0.0497,1.47,1.25,-2.07 (inactive),0.294,-0.181,0.9,-0.531 (inactive),-19.8 (active),-2.99 (inactive),2.78,-1.7 (inactive),0.222,-0.819,-0.063,0.147
COc1ccc([Si](C)(C)[C@@H]2[C@@H](CC(=O)N(CCO)Cc3ccccc3)O[C@]3(C(=O)N(C)c4c(Br)cc(C)cc43)[C@H]2C)cc1,-0.106,-0.0018,-0.13,0.33,-0.561,0.679,0.508,-3.19 (inactive),-0.051,0.0052,1.37,-0.8 (inactive),0.0424 (inactive),0.991 (inactive),0.214,-1.37 (inactive),-0.149,1.56,0.92,-0.0978
C[N+](C)(C)CCCC[C@@H]1NC(=O)[C@@H]2C[C@H](C(=O)NCCCCCNC(=O)CS)[C@H](c3cccc(OCCO)c3)N2C1=O,-0.129,0.5,0.0402,0.294,0.151,0.634,1.21,-0.669 (inactive),-0.0763,0.138,0.749,0.539 (inactive),-0.879 (inactive),0.378 (inactive),0.743,0.906 (inactive),0.115,0.505,-0.296,0.0338
